Experimental findings from PubChem BioAssay (NCI) are described below.

Test systems include SR leukemia; RPMI-8226 leukemia; OVCAR-5 ovarian; OVCAR-4 ovarian; SK-OV-3 ovarian; IGROV1 ovarian; OVCAR-3 ovarian; HS 578T breast; NCI/ADR-RES ovarian; T-47D breast; BT-549 breast; MDA-MB-435 melanoma; SW-620 colon; MCF7 breast; HCT-116 colon; HCC-2998 colon; KM12 colon.
Holding throughout (test): NCI-60 one-dose screen, 48 h (100 = growth as untreated, 0 = no growth, -100 = all killed)
Conditions in all cases: 10 µM unless noted

The panel holds about 83,000 compounds, 20% with a hit somewhere; the sample as a whole holds those more often.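 Results are percent growth after 48 hours of single-concentration exposure. 100 means growth as in untreated cells, lower positive values show inhibition; negative values down to -100 show cell death.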 A number with no mark means an inactive call. Activity calls are given as the source filed them. How the source made its calls: active means growth percent below 10; inactive means the rest.

Take `c1cc(NCCc2ccncc2)nc(-n2cnc3ccccc32)c1`: the growth is 58.2% in the assay on SR leukemia; 68.5% in the assay with RPMI-8226 leukemia; 98% with OVCAR-5 ovarian; 96.7% in the assay with OVCAR-4 ovarian; 97.2% in the assay with SK-OV-3 ovarian; 73.1% with IGROV1 ovarian. Also, the growth is 96.2% in the assay on OVCAR-3 ovarian; 98.2% in the assay on HS 578T breast; 90.7% with NCI/ADR-RES ovarian; 80.4% in the assay on T-47D breast; 98.4% in the assay on BT-549 breast; 95.8% with MDA-MB-435 melanoma. In addition, the growth with SW-620 colon is 94.2%; in the assay with MCF7 breast, 84.2%; in the assay on HCT-116 colon, 81.7%; in the assay with HCC-2998 colon, 104%; in the assay on KM12 colon it was 53.3%.

For `[O-][n+]1c2ccccc2[n+]([O-])c2c3ccccc3[nH]c21`, the growth in the assay with SR leukemia was 95.6%; in the assay on RPMI-8226 leukemia it was 57.9%; in the assay with OVCAR-5 ovarian it was 21%; with OVCAR-4 ovarian, 34.4%; with SK-OV-3 ovarian it was 42.8%; in the assay with IGROV1 ovarian it was 13.8%. The growth in the assay with OVCAR-3 ovarian is -20.6% (active); with HS 578T breast it was 96.3%; in the assay with NCI/ADR-RES ovarian it was 65.4%; in the assay on T-47D breast, 2.23% (active); with BT-549 breast, 81.3%; with MDA-MB-435 melanoma it was 110%. For the same compound, the growth is 45.4% with SW-620 colon; 19.4% in the assay with MCF7 breast; 10.3% with HCT-116 colon; 69.2% in the assay with HCC-2998 colon; 90.1% in the assay with KM12 colon.

Consider `CCN(CC)c1ccc(C2=NN(C(C)=O)C(c3cc(OC)c(OC)c(OC)c3)C2)cc1` (stereo not drawn), for which the growth with SR leukemia was -23.6% (active); in the assay on RPMI-8226 leukemia it was 2.54% (active); in the assay with OVCAR-5 ovarian, 39%; in the assay on OVCAR-4 ovarian it was 46.9%; in the assay with SK-OV-3 ovarian, 31.5%; in the assay on IGROV1 ovarian, -45.1% (active). Also, the growth in the assay on OVCAR-3 ovarian was -64.8% (active); in the assay with HS 578T breast, -12.2% (active); with NCI/ADR-RES ovarian it was -23.9% (active); with T-47D breast, 47.2%; in the assay on BT-549 breast it was -36.3% (active); in the assay with MDA-MB-435 melanoma, -53% (active). Also, the growth was 22.3% in the assay on SW-620 colon; 27% in the assay with MCF7 breast; 6.95% (active) with HCT-116 colon; -6.47% (active) in the assay on HCC-2998 colon; -17% (active) with KM12 colon.

With `COc1cccc(Cc2nn3cc(-c4ccccc4)nc3s2)c1`, the growth with SR leukemia is 16.3%; in the assay on RPMI-8226 leukemia it was 33.7%; in the assay on OVCAR-5 ovarian, 114%; with OVCAR-4 ovarian, 98.4%; in the assay with SK-OV-3 ovarian, 103%; in the assay on IGROV1 ovarian, 86.4%. Also, the growth with OVCAR-3 ovarian is 85.5%; in the assay with HS 578T breast, 106%; in the assay on NCI/ADR-RES ovarian, 101%; in the assay with T-47D breast it was 91.2%; in the assay on BT-549 breast, 91.6%; in the assay with MDA-MB-435 melanoma, 79.2%. In addition, the growth with SW-620 colon is 30.6%; with MCF7 breast, 27.5%; in the assay with HCT-116 colon, 2.81% (active); in the assay with HCC-2998 colon it was 104%; in the assay on KM12 colon, 88.8%.

As to `Nc1ccc(Sc2ccc([N+](=O)[O-])c3nonc23)cc1`, the growth in the assay on SR leukemia is 7.97% (active); in the assay with RPMI-8226 leukemia, 79.9%; in the assay with OVCAR-5 ovarian, 108%; in the assay on OVCAR-4 ovarian, 97.8%; in the assay on SK-OV-3 ovarian, 96.8%; with IGROV1 ovarian, 97%. In addition, the growth is 78% with OVCAR-3 ovarian; 102% in the assay with HS 578T breast; 98.8% in the assay on NCI/ADR-RES ovarian; 54.5% in the assay on T-47D breast; 88.8% with BT-549 breast; 99.2% in the assay on MDA-MB-435 melanoma. The growth was 46% in the assay on SW-620 colon; 73.2% in the assay on MCF7 breast; 66.3% with HCT-116 colon; 108% in the assay with HCC-2998 colon; 96.2% in the assay with KM12 colon.

With `O=C1c2ccccc2NC(n2sc3ccccc3c2=O)N1c1ccccc1` (stereo not drawn), the growth in the assay with SR leukemia was 87.4%; with RPMI-8226 leukemia it was 101%; with OVCAR-5 ovarian it was 110%; in the assay with OVCAR-4 ovarian, 98.5%; in the assay on SK-OV-3 ovarian, 103%; in the assay on IGROV1 ovarian it was 96.5%. The growth in the assay with OVCAR-3 ovarian was 101%; in the assay with HS 578T breast, 106%; in the assay with NCI/ADR-RES ovarian, 95%; in the assay on T-47D breast, 96.4%; with BT-549 breast it was 104%; with MDA-MB-435 melanoma, 111%. The growth with SW-620 colon is 104%; in the assay with MCF7 breast, 94.3%; in the assay on HCT-116 colon, 95.7%; in the assay on HCC-2998 colon, 103%; with KM12 colon, 92.9%.

Take `COc1ccc(CN2c3ccccc3Sc3ccccc32)c(F)c1`: the growth in the assay on SR leukemia is 12.2%; in the assay with RPMI-8226 leukemia, 12.2%; with OVCAR-5 ovarian, 50.2%; in the assay on OVCAR-4 ovarian it was 61.6%; in the assay on SK-OV-3 ovarian it was 30.4%; with IGROV1 ovarian, 50.3%. For the same compound, the growth in the assay with OVCAR-3 ovarian is -20.4% (active); in the assay on HS 578T breast, 21.6%; in the assay with NCI/ADR-RES ovarian, 22%; in the assay with T-47D breast, 11.9%; in the assay with BT-549 breast, 56.5%; with MDA-MB-435 melanoma, -51% (active). For the same compound, the growth in the assay with SW-620 colon was 10.3%; in the assay with MCF7 breast, 22.6%; in the assay on HCT-116 colon, 15.7%; with HCC-2998 colon, 61.6%; in the assay on KM12 colon it was 25.8%.

In the case of `O=c1ccn(Cc2cn(-c3c4ccccc4nc4ccccc34)nn2)c(=O)[nH]1`, the growth in the assay on SR leukemia was 38.8%; in the assay with RPMI-8226 leukemia it was 87.3%; in the assay on OVCAR-5 ovarian, 114%; in the assay with OVCAR-4 ovarian, 109%; in the assay with SK-OV-3 ovarian, 90.9%; in the assay with IGROV1 ovarian, 80.9%. Also, the growth is 110% with OVCAR-3 ovarian; 94.6% in the assay with HS 578T breast; 108% with NCI/ADR-RES ovarian; 38% with T-47D breast; 100% in the assay with BT-549 breast; 99.4% in the assay with MDA-MB-435 melanoma. Also, the growth with SW-620 colon is 93%; in the assay on MCF7 breast it was 36.4%; in the assay with HCT-116 colon it was 92.4%; with HCC-2998 colon it was 90.5%; in the assay with KM12 colon, 104%.

On to `Cc1ccc(C(=O)N/N=C/c2cccc(Oc3ccccc3)c2)cn1`, for which the growth was 48.6% in the assay with SR leukemia; 89.5% in the assay with RPMI-8226 leukemia; 93.1% with OVCAR-5 ovarian; 86.7% in the assay with OVCAR-4 ovarian; 80% in the assay with SK-OV-3 ovarian; 24% in the assay with IGROV1 ovarian. Further, the growth is 35.7% with OVCAR-3 ovarian; 50.8% in the assay with HS 578T breast; 19.8% with NCI/ADR-RES ovarian; 66.3% in the assay on T-47D breast; 38.1% in the assay with BT-549 breast; -48% (active) in the assay on MDA-MB-435 melanoma. Besides, the growth was 29.3% in the assay on SW-620 colon; 37.2% with MCF7 breast; 32.8% in the assay with HCT-116 colon; 55.4% in the assay on HCC-2998 colon; 22.8% in the assay with KM12 colon.
